Test results reported in article PMC5540273 (PLoS ONE, 2017).
Where “and” joins values, the source holds several entries; their conditions need not be identical. Equal values may be shown once. Read-outs that look alike come from different tables or passages of the source.

Experiments:
[1] = system: BMPR1A; details: n = 1
[2] = system: BMPR1B; details: concentration: 1 μM, replicates: in singlicate; n = 1
[3] = system: BMPR2; details: n = 1
[4] = system: BMX; details: n = 1
[5] = system: BRAF; details: n = 1
[6] = system: T1, BRK; details: n = 1
T1 construct: gene PTK6

[7] = system: BRSK1; details: n = 1
[8] = system: BRSK2; details: n = 1
[9] = system: BTK; details: concentration: 1 μM, replicates: in singlicate; n = 1
[10] = system: BUB1; details: n = 1
[11] = concentration: 1 μM, replicates: in singlicate
[12] = concentration: 1 μM,replicates: in singlicate, 1 µM
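Also: KINOMEscan kinase panel screen.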

Structure (SMILES) | %Inh [1, 11] [%] | %Inh [2] [%] | %Inh [3, 11] [%] | %Inh [4, 11] [%] | %Inh [5, 11] [%] | %Inh [6, 11] [%] | %Inh [7, 11] [%] | %Inh [8, 11] [%] | %Inh [9] [%] | %Inh [10, 11] [%] | %Inh [1, 12] | %Inh [3, 12] | %Inh [4, 12] | %Inh [5, 12] | %Inh [6, 12] | %Inh [7, 12] | %Inh [8, 12] | %Inh [10, 12]
Cn1ccc2ncnc(Oc3ccc(NC(=O)Nc4ccccc4)cc3)c21 | 0 | 0 | 0 | 42 | 0 | 6 | 0 | 17 | 0 | 0 |  |  |  |  |  |  |  | 
O=C(Nc1n[nH]c2nc(-c3nccs3)c(Br)cc12)C1CC1 [SB-742251] | 0 | 0 | 63 | 0 | 13 | 2 | 95.3 | 90 | 26 | 48 |  |  |  |  |  |  |  | 
COc1cc2ncnc(Nc3ccc4nc(-c5ccccc5)[nH]c4c3)c2cc1OC.Cl [GW282450] | 0 | 0 | 0 | 10 | 0 | 0 | 0 | 0 | 0 | 6 |  |  |  |  |  |  |  | 
CC(C)(C)c1ccc(C(=O)Nc2cn3cc(Cl)ccc3n2)cc1 | 0 | 3 | 0 | 0 | 9 | 0 | 0 | 0 | 0 | 0 |  |  |  |  |  |  |  | 
Nc1ncnc2[nH]c(-c3ccccc3)nc12 [AH5015] | 0 | 0 | 0 | 20 | 6 | 16 | 1 | 0 | 1 | 38 |  |  |  |  |  |  |  | 
CSc1nn2c(=O)cc(N3CCOCC3)nc2n1Cc1cccc(C(F)(F)F)c1C [GSK2363608] |  | 0 |  |  |  |  |  |  | 0 |  | 17% and 0% | 22% and 0% | 8% and 0% | 0% and 5% | 0% and 10% | 7% and 4% | 4% and 0% | 13% and 0%
Fc1cc(Cl)ccc1Nc1ccnc2cc(-c3ccc(CN4CCCCC4)o3)ccc12 [GW560116] | 0 | 0 | 0 | 0 | 0 | 14 | 2 | 0 | 0 | 26 |  |  |  |  |  |  |  | 
Cc1cc(N2Cc3ccccc3C2)nc(Nc2ccc(S(=O)(=O)N3CCOCC3)cc2)n1.Cl [GSK1669917] | 0 | 0 | 0 | 11 | 0 | 38 | 0 | 0 | 0 | 21 |  |  |  |  |  |  |  | 
COc1cc2ncn(-c3cc(OCC4CCCO4)c(C(N)=O)s3)c2cc1OC (stereo not shown) [GSK204607] | 0 | 0 | 24 | 19 | 0 | 18 | 15 | 7 | 0 | 32 |  |  |  |  |  |  |  | 
Cc1ccc(NC(=O)Nc2cc(C(C)(C)C)nn2-c2ccccc2)cc1 [GSK1014915] | 0 | 0 | 37 | 14 | 74 | 20 | 100 | 0 | 0 | 21 |  |  |  |  |  |  |  | 
CS(=O)(=O)c1ccc(-c2nc3n(c2-c2ccncc2)CCC3)cc1 [SKF-105942] | 0 | 0 | 0 | 1 | 0 | 15 | 0 | 0 | 0 | 26 |  |  |  |  |  |  |  | 
Cc1cc(-c2ccc3c(c2)CC[C@@H](N[C@@H](C)c2ccccc2)C3)cnc1N.Cl [GW412617] | 0 | 0 | 0 | 50 | 1 | 22 | 0 | 0 | 0 | 17 |  |  |  |  |  |  |  | 
Cc1cccc(-c2nc(Nc3ccc4[nH]ncc4c3)c3ccccc3n2)n1 [GW857175] | 60 | 34 | 18 | 15 | 16 | 2 | 0 | 0 | 10 | 65 |  |  |  |  |  |  |  | 
CC1=C(C(=O)Nc2cc3cn[nH]c3cc2F)C(c2ccc(C(F)(F)F)cc2)CC(=O)N1 (stereo not shown) [GSK429286] | 0 | 0 | 6 | 4 | 7 | 20 | 5 | 0 | 0 | 18 |  |  |  |  |  |  |  | 
COc1cc(Nc2nccc(N3CCC(NC(=O)Nc4cc(C)ccc4C)C3)n2)cc(OC)c1OC (stereo not shown) [GSK1379762] | 0 | 0 | 0 | 35 | 7 | 13 | 0 | 0 | 0 | 26 |  |  |  |  |  |  |  | 
C[C@@H]1CCCCN1c1cc(-c2ccc3c(N)n[nH]c3c2)nc(N)n1 [GSK2258759] | 0 | 0 | 0 | 12 | 0 | 11 | 0 | 0 | 0 | 0 |  |  |  |  |  |  |  | 

Structure (SMILES) | %Inh [1, 11] [%] | %Inh [2] [%] | %Inh [3, 11] [%] | %Inh [4, 11] [%] | %Inh [5, 11] [%] | %Inh [6, 11] [%] | %Inh [7, 11] [%] | %Inh [8, 11] [%] | %Inh [9] [%] | %Inh [10, 11] [%] | %Inh [1, 12] | %Inh [3, 12] | %Inh [4, 12] | %Inh [5, 12] | %Inh [6, 12] | %Inh [7, 12] | %Inh [8, 12] | %Inh [10, 12]
Cc1cccc(-c2nc(Nc3cccc(C(N)=O)c3)c3ccccc3n2)n1 [GW876019] | 74 | 0 | 14 | 0 | 0 | 9 | 18 | 0 | 9 | 16 |  |  |  |  |  |  |  | 
Fc1cccc(COc2nnc(-c3ccc4c(c3)CCO4)o2)c1 | 0 | 6 | 18 | 0 | 0 | 0 | 0 | 6 | 17 | 20 |  |  |  |  |  |  |  | 
Cc1ccc(NC(=O)Nc2cccc(Cl)c2)cc1-c1ccc(C(=O)Nc2ccncc2)cc1 [GSK1398468] | 0 | 0 | 0 | 0 | 67 | 13 | 100 | 9 | 0 | 53 |  |  |  |  |  |  |  | 
O=C(Nc1ccc2c(c1)OCO2)NC1CCN(c2ccnc(Nc3ccc(F)cc3)n2)C1 (stereo not shown) [GSK1379724] | 0 | 0 | 18 | 5 | 1 | 16 | 0 | 0 | 0 | 24 |  |  |  |  |  |  |  | 
Cl.NC(=O)c1cccc(Nc2nccc(Nc3ccc(Oc4cccc(Cl)c4)c(Cl)c3)n2)c1 [GW659008] | 0 | 0 | 3 | 14 | 0 | 69 | 0 | 0 | 0 | 36 |  |  |  |  |  |  |  | 
COc1cccc(NC(=O)NC2CCN(c3ccnc(Nc4ccc(F)cc4)n3)C2)c1 (stereo not shown) [GSK1379721] | 0 | 0 | 7 | 0 | 0 | 0 | 0 | 0 | 0 | 10 |  |  |  |  |  |  |  | 
Cc1cccc(-c2nc(-c3ccc(S(C)(=O)=O)cc3)sc2-c2ccnc(NCCc3ccccc3)c2)c1 | 27 | 6 | 1 | 0 | 95.8 | 0 | 3 | 0 | 0 | 24 |  |  |  |  |  |  |  | 
CCCc1ccc(S(=O)(=O)NC2CCN(c3ccnc(Nc4ccc(F)cc4)n3)C2)cc1 (stereo not shown) [GSK1379715] | 0 | 0 | 0 | 2 | 0 | 0 | 0 | 0 | 0 | 29 |  |  |  |  |  |  |  | 
Cl.c1ccc(-c2n[nH]cc2-c2ccnc(-c3ccc(CN4CCOCC4)cc3)c2)nc1 [GW776245] | 0 | 52 | 0 | 13 | 16 | 0 | 0 | 21 | 0 | 0 |  |  |  |  |  |  |  | 
COc1ccc(Nc2nccc(NCCNC(=O)Nc3ccccc3F)n2)cc1 [GSK1379901] | 0 | 0 | 6 | 2 | 0 | 36 | 16 | 0 | 0 | 53 |  |  |  |  |  |  |  | 
COC(=O)c1c(-c2ccccc2)c2cc(C(=O)O)ccc2c(=O)n1Cc1ccccc1 | 0 | 3 | 0 | 17 | 90 | 0 | 0 | 0 | 0 | 0 |  |  |  |  |  |  |  | 
Cc1ccc(C(=O)Nc2ccc(Nc3ccnc4cc(-c5ccccn5)ccc34)cc2O)cc1.Cl [GW440146] | 0 | 0 | 0 | 14 | 0 | 29 | 0 | 0 | 46 | 54 |  |  |  |  |  |  |  | 
COc1cccc(-c2cc(-c3c[nH]nc3-c3ccccn3)ccn2)c1 [GW680338] | 0 | 0 | 10 | 12 | 12 | 4 | 3 | 0 | 0 | 27 |  |  |  |  |  |  |  | 
CC(C)(C)c1ccc(C(=O)Nc2cn3cc(-c4cccnc4)ccc3n2)cc1 | 34 | 0 | 1 | 25 | 0 | 0 | 6 | 25 | 0 | 8 |  |  |  |  |  |  |  | 
Clc1cc(Cl)cc(Nc2ccnc(Nc3cc(Cl)cc(Cl)c3)n2)c1 [GSK175726] | 0 | 0 | 5 | 26 | 0 | 21 | 0 | 0 | 0 | 10 |  |  |  |  |  |  |  | 
